Measured values published in PubChem BioAssay (NCATS).
Several values for one entry are separate records, joined by “and”; a condition that tells them apart may be missing. Identical values can stand only once. Inconclusive results are not listed. Where a structure was tested more than once in an assay, its records may differ in their call. Activity calls are given as the source filed them. Calls come from the whole dose curve; as a rule, active = well fitted inhibition curve with a large enough effect in the signal ratio, with a control signal flat (not every such curve was filed as active); inconclusive = small, poorly fitted or top-dose-only effect, or effect the other way, or a change in a side signal; inactive = no such curve, though single readings can be large or run the other way; the % refers to the signal ratio.

System: not listed separately
Assay: qHTS assay for small molecule antagonists of retinoid X receptor alpha signaling (AID 588546)
Conditions: HEK293T RXRa-UAS-bla, beta-lactamase ratio, antagonist mode; measured here: W530 green channel, cytotoxicity proxy
Summary of the method: (§1)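 Beta-lactamase reporter inhibition, read as CCF4 fluorescence ratio (ex 405, em 460/530 nm) after 2 h at RT. HEK293T UAS-bla cells, 2500/well, were stimulated with 9-cis-RA at 500 or 100 nM final alongside test compound for 18 h at 37 C.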
% is set by controls: 0 for no effect and ±100 for the full control effect; potency is the fitted concentration of half-maximal effect.

Compound | max response
CCCCOC(=O)CC(CC(=O)OCCCC)(OC(C)=O)C(=O)OCCCC | -7.31%
CCCCCCCCCCCCCCCCO | -10.1%
C#C[C@]1(O)CC[C@H]2[C@@H]3CCC4=Cc5oncc5C[C@]4(C)[C@H]3CC[C@@]21C | 10.7%
C/C=C/c1ccc(O)c(OC)c1 | 1.1% and -9.34%
CCOc1ccc(NC(C)=O)cc1 | -2.9% and -4.43%
CCCCCCCC/C=C\CCCCCCCCN | 0.483%
OC[C@H]1O[C@@H]2O[C@H]3[C@H](O)[C@@H](O)[C@@H](O[C@H]4[C@H](O)[C@@H](O)[C@@H](O[C@H]5[C@H](O)[C@@H](O)[C@@H](O[C@H]6[C@H](O)[C@@H](O)[C@@H](O[C@H]7[C@H](O)[C@@H](O)[C@@H](O[C@H]8[C@H](O)[C@@H](O)[C@@H](O[C@H]1[C@H](O)[C@H]2O)O[C@@H]8CO)O[C@@H]7CO)O[C@@H]6CO)O[C@@H]5CO)O[C@@H]4CO)O[C@@H]3CO | 2.41%
COc1ccc(C(=O)c2ccccc2)c(O)c1 | 4.73% and -13.9%
CCOc1ccccc1C(N)=O | -1.33%
O=C(O)c1ccc(S(=O)(=O)N(Cl)Cl)cc1 | -4.72%
COc1ccc(C(Cl)=C(c2ccc(OC)cc2)c2ccc(OC)cc2)cc1 | -0.236%
NCCNc1cccc2ccccc12 | 2.26% and -22%
CN(C)C(=O)Nc1ccc(Cl)c(Cl)c1 | 0.705%
CCCCCCCCCCCCCC(=O)OC(C)C | -10.1%
CC1(C)OC[C@@H]2O[C@@]3(C(=O)O)OC(C)(C)O[C@H]3[C@@H]2O1 | -2.62%
CCCN(CCC)S(=O)(=O)c1ccc(C(=O)O)cc1 | -8.2% and -10.3%
CCCCCCCCCCCCCCCC(=O)O | -11.4%
NC(=O)c1ccccc1O | -19%
CCCCC(CC)COC(=O)c1ccc(N(C)C)cc1 (stereo not drawn) | -15.4% and -7.64%
CC1(COc2ccc(CC3SC(=O)NC3=O)cc2)CCCCC1 (stereo not drawn) | 20.2%
CCCCCCCCOc1ccc(C(=O)c2ccccc2)c(O)c1 | -13.7%

Target: Retinoic acid receptor RXR-alpha (Homo sapiens) (UniProt P19793)
Assay: as above
Conditions: HEK293T RXRa-UAS-bla, beta-lactamase ratio, antagonist mode
Summary of the method: as §1

Sequence of Retinoic acid receptor RXR-alpha (Homo sapiens) (P19793 whole entry, looked up): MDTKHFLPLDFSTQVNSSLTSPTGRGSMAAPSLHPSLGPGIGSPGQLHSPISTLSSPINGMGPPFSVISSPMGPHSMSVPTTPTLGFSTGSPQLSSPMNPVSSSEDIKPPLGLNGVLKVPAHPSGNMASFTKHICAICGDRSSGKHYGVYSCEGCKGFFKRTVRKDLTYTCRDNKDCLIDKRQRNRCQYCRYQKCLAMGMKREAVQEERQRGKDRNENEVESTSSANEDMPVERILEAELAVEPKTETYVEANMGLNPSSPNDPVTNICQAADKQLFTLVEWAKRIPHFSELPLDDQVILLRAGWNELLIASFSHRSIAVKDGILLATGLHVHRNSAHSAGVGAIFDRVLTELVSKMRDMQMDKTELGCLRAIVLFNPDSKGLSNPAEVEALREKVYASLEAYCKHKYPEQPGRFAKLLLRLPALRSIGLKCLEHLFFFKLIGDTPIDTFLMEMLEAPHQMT

Compound | max response | Potency
CCCCOC(=O)CC(CC(=O)OCCCC)(OC(C)=O)C(=O)OCCCC | -5.69% (inactive) | 
CCCCCCCCCCCCCCCCO | -12.7% (inactive) | 
C#C[C@]1(O)CC[C@H]2[C@@H]3CCC4=Cc5oncc5C[C@]4(C)[C@H]3CC[C@@]21C | -13.1% (inactive) | 
C/C=C/c1ccc(O)c(OC)c1 | 2.19% (inactive) and -7.41% (inactive) | 
CCOc1ccc(NC(C)=O)cc1 | -12.1% (inactive) and 5.41% (inactive) | 
CCCCCCCC/C=C\CCCCCCCCN | 8.18% (inactive) | 
OC[C@H]1O[C@@H]2O[C@H]3[C@H](O)[C@@H](O)[C@@H](O[C@H]4[C@H](O)[C@@H](O)[C@@H](O[C@H]5[C@H](O)[C@@H](O)[C@@H](O[C@H]6[C@H](O)[C@@H](O)[C@@H](O[C@H]7[C@H](O)[C@@H](O)[C@@H](O[C@H]8[C@H](O)[C@@H](O)[C@@H](O[C@H]1[C@H](O)[C@H]2O)O[C@@H]8CO)O[C@@H]7CO)O[C@@H]6CO)O[C@@H]5CO)O[C@@H]4CO)O[C@@H]3CO | 10.2% (inactive) | 
COc1ccc(C(=O)c2ccccc2)c(O)c1 | -9.82% (inactive) and -18.3% (inactive) | 
CCOc1ccccc1C(N)=O | 0.966% (inactive) | 
O=C(O)c1ccc(S(=O)(=O)N(Cl)Cl)cc1 | 3.99% (inactive) | 
COc1ccc(C(Cl)=C(c2ccc(OC)cc2)c2ccc(OC)cc2)cc1 | -16% (inactive) | 
NCCNc1cccc2ccccc12 | -21.1% (inactive) | 44.7 µM (active)
CN(C)C(=O)Nc1ccc(Cl)c(Cl)c1 | 4.3% (inactive) | 
CCCCCCCCCCCCCC(=O)OC(C)C | 7.8% (inactive) | 
CC1(C)OC[C@@H]2O[C@@]3(C(=O)O)OC(C)(C)O[C@H]3[C@@H]2O1 | 1.08% (inactive) | 
CCCN(CCC)S(=O)(=O)c1ccc(C(=O)O)cc1 | 6.91% (inactive) and 7.89% (inactive) | 
CCCCCCCCCCCCCCCC(=O)O | 0.179% (inactive) | 
NC(=O)c1ccccc1O | 18.9% (inactive) | 
CCCCC(CC)COC(=O)c1ccc(N(C)C)cc1 (stereo not drawn) | -1.36% (inactive) and 6.53% (inactive) | 
CC1(COc2ccc(CC3SC(=O)NC3=O)cc2)CCCCC1 (stereo not drawn) | -22.1% (inactive) | 
CCCCCCCCOc1ccc(C(=O)c2ccccc2)c(O)c1 | -18.6% (inactive) | 
